# Test results published in PubChem BioAssay AID2551 (National Center for Advancing Translational Sciences (NCATS), 2010).
# Hit rate of the full screen: of about 310,000 compounds, about 17,000 (5.5%) were called active. About 11% were inconclusive and are not listed. For the sample, actives were picked, then their nearest neighbours and some compounds at random. Values without a mark were called inactive. Calls follow the shape of the dose curve; as a rule, active = well fitted inhibition curve with a large enough effect; inconclusive = small, poorly fitted or top-dose-only effect, or effect the other way; inactive = no such curve, though single readings can be large or run the other way.
# Molecular target: Nuclear receptor ROR-gamma (Mus musculus) (UniProt P51450)
# Sequence (P51450 whole entry, looked up): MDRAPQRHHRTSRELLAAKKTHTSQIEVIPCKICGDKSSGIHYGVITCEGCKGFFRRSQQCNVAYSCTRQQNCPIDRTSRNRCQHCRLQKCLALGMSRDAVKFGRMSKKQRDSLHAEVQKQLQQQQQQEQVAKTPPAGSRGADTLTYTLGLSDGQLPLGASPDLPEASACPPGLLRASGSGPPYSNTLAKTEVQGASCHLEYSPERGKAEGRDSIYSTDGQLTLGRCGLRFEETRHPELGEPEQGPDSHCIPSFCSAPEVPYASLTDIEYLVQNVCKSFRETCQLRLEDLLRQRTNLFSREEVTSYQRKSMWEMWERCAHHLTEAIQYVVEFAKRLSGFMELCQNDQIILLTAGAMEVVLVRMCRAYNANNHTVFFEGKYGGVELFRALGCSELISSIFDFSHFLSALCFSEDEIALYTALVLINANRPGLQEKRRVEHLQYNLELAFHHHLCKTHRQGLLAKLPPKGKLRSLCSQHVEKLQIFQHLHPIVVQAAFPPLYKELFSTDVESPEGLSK
# Assay: qHTS for inhibitors of ROR gamma transcriptional activity; also: nearly all actives have a fitted effect of over 60% in size
# Settings: Drosophila S2 Gal4-RORgamma UAS-luciferase reporter, 20 h; series mostly up to 53.6 µM; activity change, negative = inhibition: at the top concentration
# Summary of the method: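 Read-out: Photinus luciferase luminescence; inhibitors lower reporter signal. Insect Schneider cells with Gal4-ROR gamma fusion under metallothionein promoter, UAS reporter; 700 uM final copper sulfate induction, 20 hr, ambient temperature.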
# % is scaled to controls: 0 for no effect and ±100 for the full control effect; potency is read from the fitted curve at half-maximal effect.
Compound,Potency,"activity change, negative = inhibition"
Cc1cc(C)c(C#N)c(SCC(=O)Nc2ccccc2)n1,–,-8.89%
COc1ccccc1N(CC(=O)Nc1ccccc1C(=O)N1CCCC1)S(C)(=O)=O,–,3.4%
O=[N+]([O-])c1cc(C(F)(F)F)ccc1NCCc1ccncc1,–,21.3%
COC(=O)c1ccc(NC(=O)CSc2nc(N)c(NC(=O)c3ccc(Br)o3)c(=O)[nH]2)cc1,–,5.56%
O=C(/C=C/c1ccc([N+](=O)[O-])o1)NNC(=O)c1ccc(F)cc1,2.82 µM (active),–
COc1ccc(NC(=O)CSc2nc(SC)ns2)c(OC)c1,–,14.7%
COc1ccc(-n2nnnc2SCC(=O)Nc2ccccc2)cc1,–,44.6%
COc1ccc(N(CC(=O)Nc2cccc3ccccc23)S(C)(=O)=O)c(OC)c1,–,9.57%
COc1cc(C(=O)Nc2cc(C(F)(F)F)ccc2N2CCOCC2)ccc1O,–,18.1%
O=C(O)Cc1ccc(NC(=O)c2cccs2)cc1,–,-37%
CCOC(=O)C(C)Sc1nc2ccccc2c(=O)n1CC1CCCCC1 (stereo not drawn),–,13.1%
N#Cc1ccccc1S(=O)(=O)N1CCN(C(=O)c2cc(-c3ccccc3)nn2-c2ccccc2)CC1,–,-11.5%
Cc1nn(-c2ccccc2)c(Cl)c1/C=N/NC(=O)c1nn(C)cc1[N+](=O)[O-],–,21.6%
COc1ccc(CCNC(=O)NS(=O)(=O)c2ccc(C)cc2)cc1OC,–,-25.4%
COc1ccc(-c2noc(CCCC(=O)NC3CCCC3)n2)cc1OC,–,-9.96%
COc1ccc(-c2csc3nc(-c4ccccc4F)oc(=O)c23)cc1OC,11.2 µM (active),–
CC1CCCN(CC(=O)Nc2cc(Cl)ccc2Oc2ccccc2)C1 (stereo not drawn),–,4.22%
O=C(CN1CCN(c2ccccc2)CC1)Nc1ccc(F)cc1,–,21.6%
COc1ccc(CCNC(=O)c2c(C)nn(-c3ccccc3)c2Cl)cc1,–,24.7%
CCN1CCN(c2sc(S(C)(=O)=O)nc2S(=O)(=O)c2ccc(Cl)cc2)CC1,–,-11.5%

Compound,Potency,"activity change, negative = inhibition"
Cc1cccc(N2CCN(S(=O)(=O)c3ccc(-c4cc(C)no4)s3)CC2C)c1 (stereo not drawn),–,2.22%
CC(C)C(C)NC(=O)COc1nc2ccccc2nc1N(C)C1CCCCC1 (stereo not drawn),–,27.3%
COCCCNC(=S)NC(=O)c1ccccc1,12.6 µM (active),–
CCn1c(SCC(=O)Nc2ccc(C)cc2)nc2nc3c(cc2c1=O)CCCC3,10 µM (active),–
O=C(Nc1n[nH]c(C(F)(F)F)n1)c1cccs1,–,-2.77%
CC(/C=C/c1ccccc1)=N\NC(=O)C1CC1(C)c1ccccc1 (stereo not drawn),inactive,–
Cc1nc2ccc(NC(=S)N3CCC(C)CC3)cc2nc1C,–,18.1%
C/C(=N\NC(N)=S)c1ccncc1,–,-38.1%
O=c1[nH]c(CN2CCOCC2)nc2cc(Cl)ccc12,–,39.4%
CC1(C)Cc2ccccc2-c2[nH]c(=S)[nH]c(=O)c21,17.8 µM (active),–
CN1CCN(S(=O)(=O)c2ccc(NC(=S)NC(=O)C3CC3)cc2)CC1,–,-18.3%
Cc1cc(Cl)c2oc(C(=O)N(C)C(C)c3ccccn3)c(C)c2c1 (stereo not drawn),–,12.6%
CC1=C(C(=O)OC(C)(C)C)C(c2ccc(Br)cc2)NC(=O)N1CCCC(=O)O (stereo not drawn),–,-10.5%
CC(C)(C)NC(=O)C(c1ccc(Cl)cc1)N(CCO)C(=O)c1snc(C(N)=O)c1N (stereo not drawn),–,-12.6%
COc1ccccc1C(=O)N(C1=NC(C)CS1)c1ccc(Cl)cc1 (stereo not drawn),–,16.1%
CCc1nc2nc(C)c(NS(=O)(=O)c3ccc4c(c3)CCCC4)c(=O)n2[nH]1,–,-9.27%
O=C(Nc1ccc2nccnc2c1)c1ccco1,–,43%
Cc1ccc(C)c(NC(=O)c2ccc3nccnc3c2)c1,–,15%
COC(=O)c1ccccc1NC(=S)NC(=O)c1ccccc1F,12.6 µM (active),–
CC(=O)N/N=C(\C)c1ccc(Br)cc1Br,10 µM (active),–

Compound,Potency,"activity change, negative = inhibition"
COc1ccccc1N1CC(C(=O)Nc2nnc(SCC(=O)NCC3CCCO3)s2)CC1=O (stereo not drawn),–,2.4%
Cc1cccc(NC(=O)c2nc(S(=O)(=O)Cc3ccccc3)ncc2Cl)c1,7.08 µM (active),–
CCOC(=O)c1cc(Sc2ccccc2N)cc(C(=O)OCC)n1,–,43.4%
CC1CCN(CC(O)COc2ccc(C(=O)c3ccccc3)cc2)CC1 (stereo not drawn),–,-4.49%
CCCCN(CC)C(=O)C1CCCN(S(=O)(=O)c2cccc3nsnc23)C1 (stereo not drawn),–,3.5%
COc1ccc(CCOC(=O)CNC(=O)c2ccc(Cl)cc2Cl)cc1,–,2.81%
CCOC(=O)N1CCC(N2Cc3cccc(C(=O)Nc4ccc(S(=O)(=O)N(CC)CC)cc4)c3C2=O)CC1,–,-9.07%
Cc1cc2ccccn2c1C(=O)c1cccc(F)c1,–,12.6%
Cc1c(Br)c([N+](=O)[O-])nn1C(C)C(=O)Nc1nccs1 (stereo not drawn),20 µM (active),–
COC(=O)c1cc(NS(=O)(=O)c2ccc3c(c2)c(=O)n(C)c(=O)n3C)cc(C(=O)OC)c1,–,-6.7%
COc1ccccc1N1CCN(S(=O)(=O)CCNC(=O)c2ccc(OC(C)C)cc2)CC1,inactive,–
O=[N+]([O-])c1cccc(/C([O-])=C(/C(=S)Nc2ccccc2F)[n+]2ccccc2)c1,12.6 µM (active),–
CC(/C=N/NC(=O)c1ccncc1)=C\c1ccco1,–,-2.2%
Cc1cccc(-n2c(C)cc(/C=N/NC(N)=S)c2C)c1,3.55 µM (active),–
O=C(NC(=S)Nc1cccc2c(O)cccc12)c1cccc(Br)c1,11.2 µM (active),–
Cn1c(Nc2cccc(Cl)c2)nc2ccccc21,–,-6.74% [at 1.91 µM]
CC(C)c1ccc(C(=O)OC2CCOC2=O)cc1 (stereo not drawn),–,-21.9%
CC(C)CC(=O)NC(=S)Nc1cc(C(=O)O)ccc1Cl,–,7.72%
